The source of these data is PubChem BioAssay (NCATS).

Values joined by “and” are separate entries in the source; they are usually repeats but may differ in a detail not shown here. Identical values can stand only once. Results filed as inconclusive are left out. Unmarked numbers belong to inactive results. Active and inactive are the calls of the source. The call rests on the fitted dose curve; in most records, active means well fitted curve in the direction sought with a large enough effect; inconclusive means small, poorly fitted or top-dose-only effect, or another doubt; inactive means no such curve, though single readings can be large; an effect the other way counts as inactive or inconclusive.

For assay [1], the target named is Cellular tumor antigen p53 (Homo sapiens) (UniProt P04637). The assay is described as follows: Primary qHTS for small molecule compounds that upregulate eGFP-tagged delta133p53alpha (in N-terminal) cells. (AID 2060322). Further: nearly all actives have a fitted effect of over 75% in size. Further: potency means the concentration at half of the fitted maximal effect.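 On activation: cells pre-induced with doxycycline then dosed without doxycycline; series mostly up to about 56 µM; 0% = DMSO vehicle and 100% = reference activator.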 As to conditions: NCI-H358 eGFP-delta133p53alpha fluorescence, 24 h; activation: active compounds read high. A digest of the protocol: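 NCI-H358 cells pre-induced 24 h with 10 ng/ml doxycycline for eGFP-delta133p53alpha, plated dox-free and exposed 24 h at 37C to titrated compounds. Fixed, Hoechst-stained; gated GFP peak intensity by laser scanning cytometry, normalized to DMSO (0%) and 57.5 uM 5-azacytidine (100%).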
Sequence of Cellular tumor antigen p53 (Homo sapiens) (P04637 whole entry, looked up): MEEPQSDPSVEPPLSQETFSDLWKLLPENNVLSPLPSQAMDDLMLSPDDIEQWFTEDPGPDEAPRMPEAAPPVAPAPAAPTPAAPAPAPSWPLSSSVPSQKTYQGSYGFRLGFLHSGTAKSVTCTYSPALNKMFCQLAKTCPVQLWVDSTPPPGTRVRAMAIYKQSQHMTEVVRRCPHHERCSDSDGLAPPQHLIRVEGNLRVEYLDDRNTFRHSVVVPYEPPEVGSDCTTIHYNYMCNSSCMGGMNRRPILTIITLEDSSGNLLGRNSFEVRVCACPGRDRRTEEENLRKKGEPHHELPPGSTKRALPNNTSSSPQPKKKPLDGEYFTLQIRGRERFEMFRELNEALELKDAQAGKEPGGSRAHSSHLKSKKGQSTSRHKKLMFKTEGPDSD

Assay [2] addresses Aldehyde dehydrogenase, mitochondrial (Homo sapiens) (UniProt P05091). The assay is described as follows: qHTS for Inhibitors of the Aldehyde Dehydrogenase Family (ALDH2) Primary screen (AID 2061308).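 Further: plate controls were vehicle for no effect and reference inhibitor for full effect; nearly all actives have a fitted effect of over 55% in size.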
Assay [3] addresses Retinaldehyde dehydrogenase 3 (Homo sapiens) (UniProt P47895). Kind of assay: qHTS for Inhibitors of the Aldehyde Dehydrogenase Family (ALDH1A3) Primary screen (AID 2061315).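 Further: plate controls were DMSO vehicle for no effect and reference inhibitor for full effect.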

Turning to `N#CC(O[C@@H]1O[C@H](CO)[C@@H](O)[C@H](O)[C@H]1O)c1ccccc1` (some centres not stated), the activation in assay [1] is 13%. The Potency entry in assay [2] and in assay [3] was “inactive” each time.
`C=C1[C@@H](C)[C@H]2[C@H](Cc3ccccc3)NC(=O)[C@]23[C@H](OC(C)=O)/C=C/[C@](C)(O)C(=O)[C@@H](C)C/C=C/[C@H]3[C@@H]1O`: the activation in assay [1] is -8.04%. Further, the Potency result in assay [2] and in assay [3] was “inactive” in each case.
`C/C=C1/CN2CC[C@]34C(=Nc5ccc(OC)cc53)C2C[C@@H]1C4(CO)C(=O)OC` (some centres not stated): the activation in assay [1] was -9.16%. The Potency entry in assay [2] and in assay [3] was “inactive” each time.
As to `CCOc1ccc(Oc2ccc(OCc3cc(F)ccc3F)cc2)c(N)c1`, the activation in assay [1] was 3.57%. Besides, the Potency entry in assay [2] and in assay [3] was “inactive” in each case.
As for `O=C(O)c1ccnc2cc(C(OCCN3CCCCC3)c3ccccc3Cl)[nH]c12` (configuration not stated), the activation in assay [1] was -17%. For the same molecule, the Potency entry in assay [2] and in assay [3] was “inactive” throughout.
As for `CN1C(=O)c2ccccc2NC(=O)C1Cc1ccccc1` (configuration not stated), the activation in assay [1] is -18.3%. The Potency result in assay [2] and in assay [3] was “inactive” in each case.
Regarding `C[C@]12CC[C@H](O[C@@H]3O[C@H](CO)[C@@H](O)[C@H](O)[C@H]3O)CC1CC[C@@H]1C2CC[C@]2(C)[C@@H](C3=CC(=O)OC3)CC[C@]12O` (some centres not stated), in assay [1], the Potency was 11.7 µM (active). Besides, the Potency result in assay [2] and in assay [3] was “inactive” each time.
On to `CC(=O)OC[C@]12[C@H](OC(C)=O)C(=O)[C@@H]3[C@@H](O)[C@@]14O[C@@]3(C)COC(=O)c1cccnc1[C@@H](C)[C@H](C)C(=O)O[C@@H]([C@H](OC(C)=O)[C@@H]2OC(C)=O)[C@]4(C)O`, for which, in assay [1], the activation was 21.4%. The Potency result in assay [2] and in assay [3] was “inactive” in each case.
For the molecule `CN1CCCC1CCOC(c1cc2nccc(C(=O)O)c2[nH]1)c1ccccc1Cl` (configuration not stated), the activation in assay [1] was 4.33%. Besides, the Potency entry in assay [2] and in assay [3] was “inactive” throughout.
Regarding `CCC(C)(O)C1(C(=O)O)COC(=O)C1` (configuration not stated), in assay [1], the activation was 6.25%. For the same molecule, the Potency result in assay [2] and in assay [3] was “inactive” throughout.
As for `COCC1OC(=O)c2coc3c2C1(C)C1=C(C3=O)C2CCC(=O)C2(C)CC1O` (configuration not stated), in assay [1], the activation is -7.63%. Moreover, the Potency result in assay [2] and in assay [3] was “inactive” in each case.
On to `C[C@H]1C(=O)O[C@H]2[C@H](O)[C@]34C5OC(=O)[C@]3(O[C@@H]3OC(=O)[C@H](O)C34[C@H](C(C)(C)C)[C@H]5O)C12O` (some centres not stated), for which the activation in assay [1] is -12.2%. Besides, the Potency result in assay [2] and in assay [3] was “inactive” throughout.
`CCOC(=O)NC(C)(C)Cc1ccc(Cl)cc1`: the activation in assay [1] is -6.33%. The Potency entry in assay [2] and in assay [3] was “inactive” each time.
Regarding `C/C=C(\C)C(=O)OC1CC2C(CC=C3CC(OC4CC(OC)C(OC5CC(OC)C(OC6OC(C)C(OC7OC(CO)C(O)C(O)C7O)C(OC)C6O)C(C)O5)C(C)O4)CCC32C)C2(O)CCC(C(C)=O)C12C` (configuration not stated), the activation in assay [1] is -6.25%. The Potency entry in assay [2] and in assay [3] was “inactive” each time.
Take `CC(N[C@H]1C[C@H]1c1ccccc1)c1ccc2c(c1)OCCO2` (some centres not stated): the activation in assay [1] is -13.9% and -18.6%. The Potency entry in assay [2] and in assay [3] was “inactive” throughout.
In the case of `COc1ccc2c3c4n(c2c1)[C@@H](C=C(C)C)OOC(C)(C)C[C@@H]4N1C(=O)[C@@H]2CCCN2C(=O)[C@]1(O)[C@H]3OCC=C(C)C`, in assay [1], the activation was 15.3%. Further, the Potency entry in assay [2] and in assay [3] was “inactive” throughout.
As for `CC(C)[C@H](NC(=O)c1nn(Cc2ccc(F)cc2)c2ccccc12)C(N)=O`, in assay [1], the activation is -6.68%. The Potency entry in assay [2] and in assay [3] was “inactive” throughout.
As to `Oc1ccc2c(c1)C13CCCC[C@H]1[C@@H](C2)N(CC1CCC1)CC3`, in assay [1], the activation is 12.3%. Moreover, the Potency entry in assay [2] and in assay [3] was “inactive” each time.
As for `C=C1C2(C)CC3C(C)(O)C4=CC(=O)OC(C)(C)C4=CCC3(C)C13C(=O)OC(C)C3(O)C2=O` (configuration not stated), the activation in assay [1] was -0.763%. Also, the Potency result in assay [2] and in assay [3] was “inactive” each time.
Consider `COc1ccc2c3c([nH]c2c1)C(C=C(C)C)N1C(=O)C2CCCN2C(=O)C1C3` (configuration not stated), for which, in assay [1], the activation was -3.82%. The Potency entry in assay [2] and in assay [3] was “inactive” in each case.
For the molecule `CCCN(CCC)CCc1ccc(OC)c(OCCc2ccccc2)c1`, the activation in assay [1] was -1%. The Potency entry in assay [2] and in assay [3] was “inactive” each time.
In the case of `C/C=C(\C)C(O)C(C)/C=C(C)/C=C/C/C(C)=C/Cc1nc(OC)c(OC)c(O[C@@H]2O[C@@H](C)[C@H](O)[C@@H](O)[C@H]2O)c1C` (some centres not stated), the activation in assay [1] is -19.1%. Moreover, the Potency entry in assay [2] and in assay [3] was “inactive” throughout.
As to `C[C@H](CCC(=O)O)C[C@H](C)C[C@H](C)C(=O)/C=C(\O)[C@H](C)C[C@H](C)C/C=C/[C@@H](C)[C@@H](O)[C@@H](C)[C@@H](O)C[C@@H]1CC[C@@](C)([C@H]2CC[C@@](C)([C@@H](C)O)O2)O1`, the activation in assay [1] is -6.33%. Further, the Potency result in assay [2] and in assay [3] was “inactive” each time.
In the case of `Fc1cc(F)c2c(c1)[C@H]1C=CC[C@H]1C(c1cccnc1)N2` (some centres not stated), in assay [1], the activation is 2.39%. For the same molecule, the Potency result in assay [2] and in assay [3] was “inactive” throughout.
Consider `CC(=O)C1CCC2C3CCC4C[C@@H](O)CCC4(C)C3CCC12C` (some centres not stated), for which, in assay [1], the activation is -2.33%. The Potency result in assay [2] and in assay [3] was “inactive” throughout.
As for `C[C@]12CC[C@H](O[C@@H]3O[C@H](CO)[C@@H](O)[C@H](O)[C@H]3O)CC1=CC[C@@H]1C2CC[C@]2(C)[C@@H](C3=CC(=O)OC3)CC[C@]12O` (some centres not stated), the activation in assay [1] is 0.763%. For the same molecule, the Potency entry in assay [2] and in assay [3] was “inactive” throughout.
Take `C=CC(C)(C)c1[nH]c2cccc3c2c1C[C@@H]1[C@@H]3[C@@H](OC(C)=O)[C@H](C)CN1C`: in assay [1], the activation was 1.53%. Besides, the Potency entry in assay [2] and in assay [3] was “inactive” in each case.
Regarding `CC12Cc3cn[nH]c3C=C1CCC1C2CCC2(C)C1CCC2(C)O` (configuration not stated), in assay [1], the activation is 8.33%. Further, the Potency entry in assay [2] and in assay [3] was “inactive” each time.
For `C[C@H]1O[C@@H](O[C@H]2[C@@H](O)C[C@H](O[C@H]3[C@@H](O)C[C@H](O[C@H]4CC[C@@]5(C)[C@H](CC[C@@H]6[C@@H]5CC[C@]5(C)[C@@H](C7=CC(=O)OC7)CC[C@]65O)C4)O[C@@H]3C)O[C@@H]2C)C[C@H](O)[C@@H]1O`, the activation in assay [1] was 5.34%. The Potency entry in assay [2] and in assay [3] was “inactive” each time.
